The assay in a line: growth inhibition of WT strain, primary screen, mitochondrial fusion inhibitor project, WT and mutant strains, chemical genetic (AID 1362). Conditions: mitochondrial fusion phenotypic screen, at 10 µM.
The mark [1] stands for this setting: WT strain, growth inhibition, stronger effect = higher value.

The whole screen tested about 190,000 compounds, of which about 4,000 (2.1%) were called active. This is one part of a sample in which actives are shown more often than they occur. No stated cut-off is given here; in the data, active means inhibition above about 58%; inactive means the rest, inconclusive results apart; tested in S. cerevisiae.

`CS(=O)(=O)N(Cc1ccccc1Cl)c1ccc(C(=O)NCc2cccnc2)cc1`: the inhibition by setting is: under setting [1], 1.43% (inactive); (mutant strain inhibition) 5.31%.

`CN(CCc1cn[nH]c1)C(=O)CC1C(=O)NCCN1Cc1cccc(Oc2ccccc2)c1` (stereo unspecified): the inhibition under setting [1] was 0.86% (inactive) and the inhibition (mutant strain inhibition) was 0.64%.

Consider `C=CCNC(=S)NNC(=O)COc1c(Cl)cc(Cl)cc1Cl`, for which the inhibition reads like this: under setting [1], 67.1% (active); (mutant strain inhibition) 29.7%.

Turning to `Cc1cc(Nc2ccccc2)n(C(=O)c2ccc(N)cc2)n1`, the inhibition by setting is: under setting [1], -10.2% (inactive); (mutant strain inhibition) 32.9%.

In the case of `Fc1ccccc1C(c1nnnn1Cc1ccc2c(c1)OCO2)N1CCN(Cc2ccccc2)CC1` (stereo unspecified), the inhibition runs as follows: under setting [1], 15.4% (inactive); (mutant strain inhibition) 18.9%.

As for `CCN(c1ccc2c(c1)OCO2)S(=O)(=O)c1cc(Br)cc2c1N(C(=O)C1CC1)CC2`, the inhibition is 82.3% (active) under setting [1] and 13.7% (mutant strain inhibition).

For the molecule `Cc1ccc(OCc2n[nH]c(=S)n2-c2ccccc2)cc1`, the inhibition runs as follows: under setting [1], 11.4% (inactive); (mutant strain inhibition) 20.6%.

`CCn1c(SCC(=O)Nc2cc(C)ccc2C)nnc1-c1cnccn1`: the inhibition is, setting by setting: under setting [1], 62.3% (active); (mutant strain inhibition) 14.8%.

`COc1ccc(F)cc1C(=O)C1CCCN(C(=O)CCc2ccccn2)C1` (stereo unspecified): the inhibition by setting is: under setting [1], 15.2% (inactive); (mutant strain inhibition) -2.96%.

In the case of `O=C(CN(CC1CCCO1)C(=O)CNS(=O)(=O)c1ccc(F)cc1)NCc1ccco1` (stereo unspecified), the inhibition is -16.3% (inactive) under setting [1] and -1.9% (mutant strain inhibition).

In the case of `CCC1CCCCN1S(=O)(=O)Cc1ccccc1Cl` (stereo unspecified), the inhibition under setting [1] is 0.45% (inactive) and the inhibition (mutant strain inhibition) is 1.41%.

As to `O=C(Nc1ccccc1Cl)c1ccc2nsnc2c1`, the inhibition is -2.83% (inactive) under setting [1] and -10.8% (mutant strain inhibition).

On to `CCc1ccccc1NC(=O)/C(=C/c1ccccc1)c1ccccc1`, for which the inhibition is, setting by setting: under setting [1], 64.8% (active); (mutant strain inhibition) 9.35%.

Consider `COc1ccccc1NC(=S)NC(=O)C(C)C`, for which the inhibition reads like this: under setting [1], 48% (inactive); (mutant strain inhibition) 2.93%.

With `C=CCNC(=S)NNC(=O)c1ccc(Br)o1`, the inhibition by setting is: under setting [1], -3.81% (inactive); (mutant strain inhibition) 3.41%.

For `CCc1ccc(NC(=O)CSc2nnc(-c3cnccn3)n2Cc2ccco2)cc1`, the inhibition under setting [1] was 6.65% (inactive) and the inhibition (mutant strain inhibition) worked out at 10.6%.

With `COc1ccc(/C=C/C(=O)OCC(=O)Nc2cccc(Oc3ccccc3)c2)c(OC)c1`, the inhibition under setting [1] was 7.56% (inactive) and the inhibition (mutant strain inhibition) is 8.13%.

Turning to `O=C(N/N=C/c1ccccn1)c1ccc(S(=O)(=O)N2CCCCCC2)cc1`, the inhibition under setting [1] is 2.23% (inactive) and the inhibition (mutant strain inhibition) was 0.85%.

For the molecule `CCc1ccc(Oc2nc([N+](=O)[O-])nn2C)cc1`, the inhibition is 3.07% (inactive) under setting [1] and 19% (mutant strain inhibition).

Take `CCc1ccccc1NC(=S)N(CCN1CCCCCC1)Cc1ccco1`: the inhibition under setting [1] was -9.37% (inactive) and the inhibition (mutant strain inhibition) turned out to be 22.4%.

Turning to `CCOC(=O)N1CCN(C(=O)Cn2cnc3ccccc3c2=O)CC1`, the inhibition under setting [1] is -8.2% (inactive) and the inhibition (mutant strain inhibition) worked out at -9.03%.

For the molecule `CN(C)CCSc1nc(N)c2c3c(sc2n1)COC(C)(C)C3`, the inhibition by setting is: under setting [1], -20.9% (inactive); (mutant strain inhibition) -1.39%.

Regarding `Cc1ccc(-n2nc3cc(Cl)c(NC(=O)c4ccco4)cc3n2)cc1`, the inhibition by setting is: under setting [1], 16.1% (inactive); (mutant strain inhibition) -7.45%.

With `O=C(NCCCNc1ccc([N+](=O)[O-])cc1Cl)c1ccccc1F`, the inhibition was -8.75% (inactive) under setting [1] and -6.43% (mutant strain inhibition).

`C=CCNc1ncnc2ccc(Br)cc12`: the inhibition reads like this: under setting [1], 6.92% (inactive); (mutant strain inhibition) 5.26%.

As to `O=C(N/N=C/c1c(Cl)[nH]c2ccccc12)c1sc2ccccc2c1Cl`, the inhibition reads like this: under setting [1], 61.8% (active); (mutant strain inhibition) 41.3%.

Regarding `COc1ccc(CC2(CO)CCN(Cc3cnn(C)c3)CC2)cc1`, the inhibition under setting [1] is 12.1% (inactive) and the inhibition (mutant strain inhibition) was -0.62%.

As to `CN(CCOc1ccc(Br)cc1)CC(=O)Nc1cccc(S(=O)(=O)NC2=NCCC2)c1`, the inhibition reads like this: under setting [1], -4.79% (inactive); (mutant strain inhibition) -2.03%.

In the case of `Cc1ccc(OCC(=O)N/N=C/c2ccncc2)cc1`, the inhibition runs as follows: under setting [1], -0.91% (inactive); (mutant strain inhibition) -0.34%.

Take `Clc1ccc(CSc2nnc(/C=C/c3ccccc3)o2)c(Cl)c1`: the inhibition reads like this: under setting [1], 38% (inactive); (mutant strain inhibition) 26.7%.

On to `CN(C)CCCN1C(=O)CSC1c1ccc([N+](=O)[O-])cc1` (stereo unspecified), for which the inhibition under setting [1] was -4.48% (inactive) and the inhibition (mutant strain inhibition) is 1.39%.

Regarding `NC1=NC2(CCCCC2)N(c2ccc(F)cc2F)C(N)=N1`, the inhibition reads like this: under setting [1], -0.71% (inactive); (mutant strain inhibition) -2.91%.

Take `O=C(COc1ccc(S(=O)(=O)N2CCCCC2)cc1)NCc1ccccn1`: the inhibition by setting is: under setting [1], 14.7% (inactive); (mutant strain inhibition) 2.79%.

As to `Fc1ccc(Cn2nnnc2C(c2cccs2)N2CCCCCC2)cc1` (stereo unspecified), the inhibition is 62.9% (active) under setting [1] and 11.4% (mutant strain inhibition).

`Cc1ccc(OCC(=O)N/N=C\c2ccco2)c(C)c1`: the inhibition is, setting by setting: under setting [1], 8.35% (inactive); (mutant strain inhibition) 16.3%.

`Cc1ccc(C(=O)N2CCN(S(=O)(=O)N3CCOCC3)CC2)cc1`: the inhibition runs as follows: under setting [1], 8.87% (inactive); (mutant strain inhibition) 9.09%.

In the case of `OCC1(CCOc2ccccc2)CCN(Cc2cn[nH]c2-c2ccccc2)CC1`, the inhibition runs as follows: under setting [1], 15.8% (inactive); (mutant strain inhibition) -2.31%.

As to `COc1cc(S(=O)(=O)N2CCOCC2)ccc1NC(=O)COc1ccc(N(C)S(=O)(=O)c2ccc(C)cc2)cc1`, the inhibition is 3.51% (inactive) under setting [1] and -4.35% (mutant strain inhibition).

As for `CN1C(=O)C(CC(=O)Nc2ccccc2)S/C1=N/c1nccs1` (stereo unspecified), the inhibition runs as follows: under setting [1], -7.94% (inactive); (mutant strain inhibition) 3.24%.

Take `COc1ccc(NC(=O)Nc2ccc3nsnc3c2)cc1`: the inhibition is, setting by setting: under setting [1], 23.1% (inactive); (mutant strain inhibition) -36.8%.

As for `CS(=O)(=O)N(CC(O)Cn1c2ccccc2c2ccccc21)c1cccc2ccccc12` (stereo unspecified), the inhibition was 31.9% (inactive) under setting [1] and 7.33% (mutant strain inhibition).

As to `CSc1ccccc1NC(=O)CN(C)CC(=O)Nc1ccc(Cl)cc1[N+](=O)[O-]`, the inhibition was 70% (active) under setting [1] and 21.8% (mutant strain inhibition).

In the case of `O=[N+]([O-])c1ccc(F)cc1Oc1nc(-c2cccnc2)nc2ccccc12`, the inhibition is 2.1% (inactive) under setting [1] and 3.69% (mutant strain inhibition).

Regarding `COc1cc(SC#N)ccc1N=Cc1c(C)[nH]n(-c2ccc(C)cc2)c1=O`, the inhibition reads like this: under setting [1], 81.4% (active); (mutant strain inhibition) 11.6%.

As to `O=C(CCn1c(=S)[nH]c2ccccc2c1=O)NCCCN1CCCC1=O`, the inhibition under setting [1] was -5% (inactive) and the inhibition (mutant strain inhibition) was -5.53%.

As to `Cc1cc(C)cc(OCC(=O)NCc2cc(C)nc3ccccc23)c1`, the inhibition is, setting by setting: under setting [1], -2.23% (inactive); (mutant strain inhibition) 3.06%.

Take `COc1ccc(OC)c(C(=O)c2coc3ccc(O)c(CN4CCOCC4)c23)c1`: the inhibition runs as follows: under setting [1], 7.31% (inactive); (mutant strain inhibition) -1.21%.

Consider `NS(=O)(=O)c1ccc(CCNC(=S)Nc2ccc(S(N)(=O)=O)cc2)cc1`, for which the inhibition was -5.98% (inactive) under setting [1] and -14.5% (mutant strain inhibition).

With `Cc1ccccc1-c1n[nH]c(=S)n1C`, the inhibition is, setting by setting: under setting [1], -5.68% (inactive); (mutant strain inhibition) 4.36%.

Regarding `CCOCCCNC(=O)C(NC(=O)Cc1c[nH]c2ccccc12)c1ccc(OC)cc1` (stereo unspecified), the inhibition under setting [1] was -1.73% (inactive) and the inhibition (mutant strain inhibition) was 8.23%.

For `COc1cc(/C=N/O)cc(Br)c1OS(=O)(=O)c1ccc(C)cc1`, the inhibition is 71.3% (active) under setting [1] and 30.6% (mutant strain inhibition).

On to `Cc1cc(C)c(OCCN2CC(C)OC(C)C2)c(Br)c1` (stereo unspecified), for which the inhibition is 21.8% (inactive) under setting [1] and 42.5% (mutant strain inhibition).

For `CCc1cc(CNC(=O)CC2C(=O)NCCN2CC2CCCCC2)on1` (stereo unspecified), the inhibition is 8.17% (inactive) under setting [1] and -2.22% (mutant strain inhibition).

The term inhibition denotes the drop in the measured response relative to a control, in per cent.
